Common to all, as to conditions: concentration: 10 µM; 24 h
For assay [1], the system named is HCC1569. The assay can be described thus: cell number relative to DMSO (% of DMSO); higher = more cells (less growth inhibition / toxicity). The method in brief:
(§1)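 Compounds were applied at 10 µM for 24 h at 37 °C, in triplicate, to HCC1569 and TDF cells. The cells were then fixed and stained for H1.0, and nuclei were counterstained with DAPI. Nuclear H1.0 intensity or cell number is reported relative to the plate control as a percent, taking the median of replicates. Smoothing for positional effects was applied to HCC1569 values only.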

Assay [2] deals with TDF. The description is as above. The essentials:
as §1

Assay [3] relates to TDF. Kind of assay: H1.0 immunofluorescence intensity relative to DMSO (% of DMSO); higher = stronger H1.0 induction, active = 120 or more. The essentials: as §1
Assay [4] deals with HCC1569. Kind of assay: H1.0 immunofluorescence intensity relative to DMSO (% of DMSO); higher = stronger H1.0 induction, active = 140 or more. The method in brief: as §1
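For H1.0 immunofluorescence intensity relative to DMSO in this document: TDF is a line of transformed human dermal fibroblasts of mesenchymal origin.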
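For cell number relative to DMSO in this document: TDF denotes transformed human dermal fibroblasts of mesenchymal origin.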

Regarding `O=c1cc(-c2cccc3c2Sc2ccccc2S3)oc(N2CCOCC2)c1` [ATM Kinase Inhibitor], the cell number with HCC1569 [1] stood at 89.5; in the assay on TDF [2] it was 109. For the same compound, the H1.0 immunofluorescence intensity in the assay on TDF [3] was 98.4 (inactive); in the assay on HCC1569 [4], 113 (inactive).

As to `CCC=CCC=CCC=CCC=CCC=CCC=CCCC(=O)OC(COCCCCCCCCCCCCCCCC)COP(=O)([O-])OCC[N+](C)(C)C` (stereo unspecified), the cell number stood at 105 in the assay with HCC1569 [1] and 100 in the assay with TDF [2]. The H1.0 immunofluorescence intensity in the assay on TDF [3] was 95.7 (inactive); in the assay on HCC1569 [4], 101 (inactive).

Take `Cn1cc(C2=C(c3cn(CCCSC(=N)N)c4ccccc34)C(=O)NC2=O)c2ccccc21`: the cell number with HCC1569 [1] amounted to 53.9; with TDF [2], 21.3. In addition, the H1.0 immunofluorescence intensity in the assay with TDF [3] is 113 (inactive); with HCC1569 [4] it was 238 (active).

As for `O=C(O)c1cc2cc(F)ccc2[nH]1` [5-Fluoroindole-2-carboxylic acid], the cell number in the assay with HCC1569 [1] was 99.3; in the assay with TDF [2], 89. In addition, the H1.0 immunofluorescence intensity with TDF [3] is 102 (inactive); in the assay with HCC1569 [4], 98.6 (inactive).

With `Cc1ccc(C)c(-c2cc(C(F)(F)F)nn2-c2ccc(S(N)(=O)=O)cc2)c1`, the cell number with HCC1569 [1] worked out at 101; in the assay with TDF [2], 96.8. Moreover, the H1.0 immunofluorescence intensity is 97.5 (inactive) in the assay with TDF [3] and 101 (inactive) in the assay on HCC1569 [4].

`CC(C)NCC(O)c1ccc(NS(C)(=O)=O)cc1.Cl` (stereo unspecified) [Sotalol.HCl]: the cell number in the assay on HCC1569 [1] is 102; in the assay with TDF [2] it was 111. Also, the H1.0 immunofluorescence intensity in the assay on TDF [3] was 88.1 (inactive); with HCC1569 [4], 99 (inactive).

With `CC(F)(F)CN1CCOc2c(nn(-c3ccccc3Cl)c2-c2ccc(Cl)cc2)C1=O`, the cell number in the assay on HCC1569 [1] came to 104; in the assay with TDF [2], 101. The H1.0 immunofluorescence intensity is 93.5 (inactive) in the assay on TDF [3] and 88.3 (inactive) in the assay on HCC1569 [4].

For `COC(=O)C1C(O)CCC2CN3CCc4c([nH]c5ccccc45)C3CC21.Cl` (stereo unspecified) [Rauwolscine hydrochloride], the cell number in the assay with HCC1569 [1] was 99.9; with TDF [2] it was 117. The H1.0 immunofluorescence intensity is 87 (inactive) in the assay on TDF [3] and 103 (inactive) in the assay on HCC1569 [4].

In the case of `Nc1nc(SCc2ccc([N+](=O)[O-])cc2)c2ncn(C3OC(CO)C(O)C3O)c2n1` (stereo not drawn) [S-(4-Nitrobenzyl)-6-thioguanosine], the cell number in the assay with HCC1569 [1] stood at 101; with TDF [2], 98.2. In addition, the results for the H1.0 immunofluorescence intensity with TDF [3] and in the assay with HCC1569 [4] were 94.5 (inactive) and 93.2 (inactive), respectively.

As for `CCCS(=O)(=O)Nc1ccc(F)c(C(=O)c2c[nH]c3ncc(Cl)cc23)c1F`, the values for the cell number with HCC1569 [1] and with TDF [2] were 96.8 and 92.9, respectively. In addition, the H1.0 immunofluorescence intensity with TDF [3] was 105 (inactive); in the assay on HCC1569 [4] it was 111 (inactive).

Regarding `CCC1C(=O)N(C)c2cnc(Nc3ccc(C(=O)NC4CCN(C)CC4)cc3OC)nc2N1C1CCCC1` (stereo unspecified), the cell number in the assay with HCC1569 [1] stood at 27.1; in the assay on TDF [2], 32.4. In addition, the H1.0 immunofluorescence intensity was 157 (active) in the assay with TDF [3] and 136 (inactive) in the assay on HCC1569 [4].

In the case of `NC(=O)c1cccc(N)c1` [3-aminobenzamide], the cell number in the assay with HCC1569 [1] was 98.6; in the assay with TDF [2], 102. For the same compound, the H1.0 immunofluorescence intensity was 90.5 (inactive) in the assay on TDF [3] and 87.7 (inactive) with HCC1569 [4].

Regarding `N[C@@H](CCCC(=O)O)C(=O)O` [L-2-aminoadipic acid], the cell number came out at 105 in the assay on HCC1569 [1] and 109 with TDF [2]. For the same compound, the H1.0 immunofluorescence intensity in the assay on TDF [3] is 99.8 (inactive); in the assay with HCC1569 [4] it was 93.6 (inactive).

With `O=c1cc(N2CCOCC2)oc2c(-c3ccccc3)cccc12`, the cell number with HCC1569 [1] was determined as 83.3; in the assay on TDF [2] it was 102. Besides, the H1.0 immunofluorescence intensity in the assay on TDF [3] is 88 (inactive); with HCC1569 [4], 155 (active).

Turning to `O=[N+]([O-])c1ccc(-c2nc(-c3ccc(F)cc3)c(-c3ccncc3)[nH]2)cc1`, the figures for the cell number in the assay with HCC1569 [1] and in the assay with TDF [2] were 89.9 and 101, respectively. Further, the values for the H1.0 immunofluorescence intensity in the assay with TDF [3] and in the assay with HCC1569 [4] were 84.2 (inactive) and 139 (inactive), respectively.

As for `CCCCCCC=CC=CCCCCCCCC(=O)O` [(9Z,11E)-Octadecadienoic acid], the values for the cell number with HCC1569 [1] and with TDF [2] were 97.6 and 106, respectively. In addition, the H1.0 immunofluorescence intensity in the assay with TDF [3] is 99.8 (inactive); with HCC1569 [4], 100 (inactive).

Take `CC(C)(C)C1(O)CCN2CC3c4ccccc4CCc4cccc(c43)C2C1.Cl` (racemic): the cell number worked out at 105 in the assay on HCC1569 [1] and 111 in the assay on TDF [2]. Also, the H1.0 immunofluorescence intensity is 88.7 (inactive) in the assay on TDF [3] and 91 (inactive) with HCC1569 [4].

With `CC1=C(C(=O)Nc2cc3cn[nH]c3cc2F)C(c2ccc(C(F)(F)F)cc2)CC(=O)N1` (stereo unspecified), the cell number with HCC1569 [1] is 113; with TDF [2], 98.5. The H1.0 immunofluorescence intensity was 87.8 (inactive) in the assay on TDF [3] and 107 (inactive) in the assay on HCC1569 [4].

With `COC(=O)c1c(-c2cc(OC)c(OC)c(OC)c2)c2ccc(OCc3ccccn3)cc2c(=O)n1-c1ccc(N)cc1.O=S(=O)(O)O`, the cell number in the assay with HCC1569 [1] stood at 100; in the assay with TDF [2] it was 113. For the same compound, the H1.0 immunofluorescence intensity was 95.1 (inactive) in the assay on TDF [3] and 102 (inactive) with HCC1569 [4].

Consider `C[n+]1cccc(C(=O)O)c1.[Cl-]`, for which the cell number was found to be 99.8 with HCC1569 [1] and 94 with TDF [2]. The figures for the H1.0 immunofluorescence intensity in the assay on TDF [3] and in the assay with HCC1569 [4] were 101 (inactive) and 92.9 (inactive), respectively.

As for `CC[N+](CC)(CC)CCOc1ccc(C=Cc2ccccc2)cc1.[I-]`, the results for the cell number with HCC1569 [1] and in the assay on TDF [2] were 99.7 and 72.2, respectively. Besides, the H1.0 immunofluorescence intensity in the assay on TDF [3] is 104 (inactive); in the assay on HCC1569 [4], 111 (inactive).

Turning to `Cn1c(=O)c(-c2c(Cl)cccc2Cl)cc2cnc(Nc3cccc(C(=O)O)c3)nc21`, the cell number is 69.7 in the assay with HCC1569 [1] and 111 in the assay with TDF [2]. Moreover, the H1.0 immunofluorescence intensity is 95.7 (inactive) in the assay with TDF [3] and 156 (active) in the assay on HCC1569 [4].

`CC#N.Nc1nc(Nc2ccc(S(N)(=O)=O)cc2)nn1C(=O)c1c(F)cccc1F` [Aurora Kinase/Cdk Inhibitor]: the cell number is 62 in the assay on HCC1569 [1] and 39.5 in the assay on TDF [2]. The H1.0 immunofluorescence intensity in the assay on TDF [3] was 98.1 (inactive); with HCC1569 [4], 83.7 (inactive).

For the compound `COC1C(OC(=O)c2ccc(C)[nH]2)C(O)C(Oc2ccc3c(O)c(NC(=O)c4c[nH]c(C(=O)Nc5c(O)c6ccc(OC7OC(C)(C)C(OC)C(OC(=O)c8ccc(C)[nH]8)C7O)c(C)c6oc5=O)c4C)c(=O)oc3c2C)OC1(C)C` (stereo unspecified) [Coumermycin A1], the values for the cell number in the assay on HCC1569 [1] and with TDF [2] were 94.7 and 100, respectively. The values for the H1.0 immunofluorescence intensity with TDF [3] and with HCC1569 [4] were 93.5 (inactive) and 101 (inactive), respectively.

The record behind these values is the supplement of paper PMC7156485.
